The entries come from a sample that favours hits as a whole.
GBA activity up: increases beta-glucosidase activity in Gaucher fibroblasts | P04062 | 30,000 tested, 0.44% active | L444P Gaucher fibroblasts, 4-MU-glucoside fluorescence, 3 days | activation, % at 10 µM; in the data active means activation above about 65%;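 further: 0% = vehicle wells and 100% = positive control wells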
Target sequence (P04062 whole entry L483P): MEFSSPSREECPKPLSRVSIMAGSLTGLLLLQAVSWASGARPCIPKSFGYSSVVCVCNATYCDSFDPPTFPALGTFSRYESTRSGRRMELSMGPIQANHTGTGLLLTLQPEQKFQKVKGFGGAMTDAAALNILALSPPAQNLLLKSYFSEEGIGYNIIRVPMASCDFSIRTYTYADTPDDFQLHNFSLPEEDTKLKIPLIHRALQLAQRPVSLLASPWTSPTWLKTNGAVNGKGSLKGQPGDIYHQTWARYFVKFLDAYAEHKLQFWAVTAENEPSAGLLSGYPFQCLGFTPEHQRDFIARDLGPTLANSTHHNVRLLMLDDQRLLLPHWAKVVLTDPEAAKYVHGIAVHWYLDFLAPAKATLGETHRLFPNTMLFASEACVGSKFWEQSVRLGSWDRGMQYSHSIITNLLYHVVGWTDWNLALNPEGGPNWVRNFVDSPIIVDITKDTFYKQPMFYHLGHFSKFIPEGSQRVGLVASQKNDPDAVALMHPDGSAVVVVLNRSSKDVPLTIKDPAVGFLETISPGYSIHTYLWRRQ
The depositor's hits bear a star.

Screening CCOC(=O)N1CCN(C(=O)c2ccc3c(=O)n(Cc4ccc(OC)cc4)c(=S)[nH]c3c2)CC1 returned GBA activity up -34.8.
`Cc1nc(SCC(=O)N2CCN(c3ccccc3)CC2)c2c(=O)n(C)c(=O)n(C)c2n1` gave GBA activity up -12.2.
CN(C)c1ccc(-c2nc3ccccc3n2C)cc1 was read as GBA activity up 80.7*.
CCOc1cc(S(=O)(=O)NCCc2cccc(C)c2)c(OCC)cc1-n1cnnn1 was read as GBA activity up 5.2.
O=C(c1cccn2c(=O)c3ccc(Cl)cc3nc12)N1CCN(Cc2ccc3c(c2)OCO3)CC1 was read as GBA activity up 8.1.
For COc1ccc(OC)c(Nc2cc(-c3ccccc3)nc(N)n2)c1 the results were GBA activity up -34.5.
Screening CCCCS(=O)(=O)Nc1ccc(Cc2ccncc2)cc1 returned GBA activity up -21.7.
For COc1ccc(-c2cc(C(F)(F)F)nc(NCc3ccco3)n2)cc1OC the results were GBA activity up -36.3.
CC(C)OC(=O)CSc1nnc(-c2cccnc2)n1N was read as GBA activity up 67.3*.
For COC(=O)CN1CCN(C(=O)c2ccc(F)cc2)c2ccccc2C1 the results were GBA activity up 106.0*.
For O=C(CCNS(=O)(=O)c1cccc2nsnc12)NC1CCN(Cc2ccccc2)CC1 the results were GBA activity up 85.7*.
Screening Cc1n[nH]c(C)c1Cc1ccc(C(=O)O)cc1 returned GBA activity up 2.2.
Screening COCCCn1c(SCC(=O)OC2CCCCC2)nnc1-c1ccco1 returned GBA activity up 65.7*.
Screening Cc1nc(NC(=O)c2ccccc2)sc1-c1csc(NCc2ccco2)n1 returned GBA activity up 0.7.
`COc1ccc(CCNC(=O)CN2C(=O)c3ccccc3S2(=O)=O)cc1` gave GBA activity up 6.3.
O=C(CCCNS(=O)(=O)c1cccc2nsnc12)NCCc1ccccc1 was read as GBA activity up 2.6.
Screening CCOC(=O)c1[nH]c(COC(=O)C2CC(=O)N(Cc3ccccc3)C2)c(C(=O)OCC)c1C (centres undefined) returned GBA activity up 5.5.
`O=C(NCCCn1ccnc1)c1cc(-c2ccc3c(c2)OCO3)on1` gave GBA activity up 34.5.
Screening CSc1nc2ccccc2n1CC(=O)Nc1c(C)n(C)n(-c2ccccc2)c1=O returned GBA activity up -12.2.
O=C(CN1CCN(c2ccc(F)cc2)CC1)OCc1ccccc1 was read as GBA activity up -10.2.
Screening Cc1nc(SCC(=O)Nc2ccccc2)c2oc3ccccc3c2n1 returned GBA activity up -59.5.
`O=c1cnn(-c2ccccc2)c(-c2ccccc2)c1` gave GBA activity up -53.7.
For Cc1ccccc1CS(=O)(=O)Cc1ccc(C(=O)NCCCN2CCCC2=O)o1 the results were GBA activity up 13.4.
`CCOC(=O)CN1C(=O)C2(OCCCO2)c2ccccc21` gave GBA activity up 0.2.

From PubChem
